Assay results: PubChem BioAssay AID488841 (Sanford-Burnham Center for Chemical Genomics, 2010)
The whole screen tested about 1,400 compounds, of which about 380 (27%) were called active.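 Rule for the calls: active = mean inhibition above 50% across duplicate retests at 10 µM; inactive = the rest.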 The list shows a part of the results.

Assay: yeast NALP1 reporter signal suppression – S. cerevisiae, luminescence, single concentration, NALP1 inhibitor project, confirmation (AID 488841);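 note: plate controls were DMSO in galactose medium for no effect and cells in plain SD medium for full effect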
Conditions: S. cerevisiae NALP1/ASC/Caspase-1 reporter, beta-gal luminescence; at 10 µM; stronger effect = higher value

Row | SMILES | inhibition
1 | CSc1ccc(CN(C)CC(=O)Nc2ccc(C)cc2Br)cc1 | 47.1% (inactive)
2 | CCC(C)c1ccc(OCCn2ccnc2)cc1 (stereo not drawn) | 58.6% (active)
3 | OC(CNCCc1ccc(C(F)(F)F)cc1)COc1cccc2ccccc12 (stereo not drawn) | 65.5% (active)
4 | O=[N+]([O-])c1cc2oc3c(c2c(C=NCc2ccccc2)c1O)CCCC3 | 34.6% (inactive)
5 | CCC(C)NCCOc1cccc(Br)c1 (stereo not drawn) | 26.1% (inactive)
6 | CCOc1ccc(CNC(=O)c2cc3oc4ccccc4c3n2C)cc1 | 7.2% (inactive)
7 | CCOC(=O)CNC(c1ccccc1)c1cc(Br)ccc1NC(=O)CCN1CCOCC1 (stereo not drawn) | 27.6% (inactive)
8 | CNC(=S)N/N=C/c1cc(Br)cc(Br)c1O | 75.7% (active)
9 | O=C(C(Cc1ccccc1)n1cccc1)N1CCN(c2ccccc2)CC1 (stereo not drawn) | 46% (inactive)
10 | S=C(NC1CCCCC1)NN(c1ccccc1)c1ccccc1 | 21.3% (inactive)
11 | COC(=O)N/N=C/c1ccc(OC(=O)c2ccco2)c(OC)c1 | 22.6% (inactive)
12 | C/C(=N\NC(=O)Nc1ccccc1)c1ccccc1 | 47.1% (inactive)
13 | O=C(NCCN1C(=O)S/C(=C\c2cccnc2)C1=O)c1cccc(OC(F)F)c1 | 39.6% (inactive)
14 | COC(=O)c1c(NC(=O)C2CCCO2)sc2c1CCC2 (stereo not drawn) | 39.9% (inactive)
15 | Nc1nc(NCc2ccco2)nc(N2CCCCCC2)c1[N+](=O)[O-] | 62.6% (active)
16 | Clc1ccc2oc3c(Cl)ncnc3c2c1 | 23.1% (inactive)
17 | O=C1Cc2ccccc2C(=O)N1OCc1ccc(Cl)cc1Cl | 26.8% (inactive)
18 | Oc1c(Cl)cc(Cl)c(Cl)c1Cc1c(O)c(Cl)cc(Cl)c1Cl | 99.9% (active)
19 | CS(=O)(=O)N(CC(=O)Nc1ccccc1Sc1ccccc1)C1CCCCC1 | -0.35% (inactive)
20 | COc1ccc(OCC(O)Cn2c(=N)n(Cc3ccccc3)c3ccccc32)cc1 (stereo not drawn) | 27.4% (inactive)
21 | CCN(CC)S(=O)(=O)c1ccc2[nH]c(=O)cc(C(=O)Nc3ccc(C)c(S(=O)(=O)N(CC)CC)c3)c2c1 | 27.6% (inactive)
22 | CC(C)NC(=O)/C(C#N)=C/c1cccc(NC(=O)c2ccccc2Cl)c1 | 41.1% (inactive)
23 | COc1ccc2c(c1)NC(=O)CC(c1ccccc1)=N2 | 43.5% (inactive)

Row | SMILES | inhibition
24 | COC(=O)c1ccc(C(=O)OC)c(NC(=O)CN2CCN(c3ccccc3OC)CC2)c1 | 38.4% (inactive)
25 | CN1CCc2cccc3c2[C@@H]1Cc1ccc(O)c(O)c1-3 | 71.3% (active)
26 | CCOc1ccccc1C1CC(=O)NC(SCC(=O)Nc2nccs2)=C1C#N (stereo not drawn) | 10.4% (inactive)
27 | Oc1c(Br)cc(Br)cc1C=Nc1ccc2c(c1)OCO2 | 48.6% (inactive)
28 | Cc1ccc2occ(C(=O)c3ccco3)c(=O)c2c1 | 58.4% (active)
29 | COc1ccc(OC)c(NC(=O)c2sc3nc(Cc4ccccc4)cc(C(F)(F)F)c3c2N)c1 | 23.5% (inactive)
30 | Cc1ccc(Nc2nc(N)c([N+](=O)[O-])c(NCc3ccco3)n2)cc1C | 60.3% (active)
31 | NC(=O)c1ncc(C(F)(F)F)cc1Oc1ccc(C(F)(F)F)cc1 | 28.9% (inactive)
32 | Cc1cc(/C=C2/SC(=S)N(c3ccc([N+](=O)[O-])cc3)C2=O)c(C)n1-c1cccnc1 | 34.9% (inactive)
33 | Cc1cccc(N=C2NC(=O)/C(=C\c3cccs3)S2)c1 | 44% (inactive)
34 | Cc1ccc(Nc2cc(C)nc(NCc3ccccc3)n2)cc1 | 58.3% (active)
35 | Cc1c(-c2ccccc2)[n+](=O)c2c(n1[O-])CCC2 | 22.1% (inactive)
36 | NC(=S)N/N=C/c1coc2c(ccc3ccccc32)c1=O | 34.1% (inactive)
37 | CCOC(=O)C(=O)NNc1ccc(Cl)cc1 | 40.9% (inactive)
38 | CC(=O)N1CC[n+]2c(-c3ccc(Cl)cc3Cl)csc21 | 19.1% (inactive)
39 | O=C(c1cnn2ccccc12)N1CCc2ccccc21 | 58% (active)
40 | COCCn1c(SCC(=O)NC(=O)NC(C)(C)C)nc2ccccc21 | 27.5% (inactive)
41 | CCCCCCOc1ccc(OC(=O)c2ccncc2)cc1 | 24.9% (inactive)
42 | Cc1ccc(F)cc1NCC(=O)Nc1ccc(Br)cc1 | 47.6% (inactive)
43 | COc1ccc(CCN(C)C2CC(=O)N(c3ccccc3)C2=O)cc1OC (stereo not drawn) | 45% (inactive)
44 | CCCCN(C)C(=O)c1nc2ccccn2c1CNCCCn1ncc2ccccc21 | 16.4% (inactive)
45 | O=C(Nc1ccccc1)Nc1ccc(Br)cc1F | 50.3% (active)
46 | COc1ccccc1N1CCN(CCCCCCOc2ccc(F)cc2)CC1 | 63.4% (active)

Row | SMILES | inhibition
47 | NCCS | 55.1% (active)
48 | CC1CC1C(=O)Nc1nc(-c2ccccc2)cs1 (stereo not drawn) | 66.7% (active)
49 | CCCNC(=O)c1nnsc1S(=O)c1ccc(Cl)cc1 (stereo not drawn) | 99.3% (active)
50 | CCc1cccc2c(C(=O)COC(=O)c3ccc([N+](=O)[O-])s3)c[nH]c12 | 91.5% (active)
51 | CCC(C)C(=O)N1c2ccccc2C(=C2SC(C(=O)OC)=C(C(=O)OC)S2)C(=S)C1(C)C (stereo not drawn) | 40% (inactive)
52 | CN(C)CCCN(C(=O)CCOc1ccccc1)c1nc2c(F)cccc2s1 | 64.8% (active)
53 | Clc1ccc(OCCCNCc2ccccc2)c2ccccc12 | 49.3% (inactive)
54 | CCCc1ccc(-c2c(C)sc(N)c2C#N)cc1 | 39% (inactive)
55 | CCCN(Cc1nc(-c2ccc(Cl)cc2)no1)CC1CCCO1 (stereo not drawn) | 53.1% (active)
56 | CC1(C)CCSC(/C=C/c2ccccc2)=N1 | 84% (active)
57 | O=C(/C=C/c1ccc(F)cc1)NCCc1ccc2c(c1)OCCO2 | 49.3% (inactive)
58 | O=C(OC1CCOC1=O)c1cc(-c2ccc(Br)cc2)nc2ccccc12 (stereo not drawn) | 21% (inactive)
59 | CCC(C)c1ccccc1NC(=O)CN1CCN(C/C=C/c2ccccc2)CC1 (stereo not drawn) | 46.3% (inactive)
60 | CCOC(=O)NC1(NCc2ccccc2)Oc2ccccc2O1 | 32.2% (inactive)
61 | COCCN(CCOC)c1ncnc2c1cnn2-c1ccc(Cl)cc1 | 56.8% (active)
62 | COc1ccc(C(C)C)cc1S(=O)(=O)n1cnc(C)c1 | 18.5% (inactive)
63 | CCCCN(Cc1ccccc1)C(=O)C1CCN(Cc2sccc2C)CC1 | 40.8% (inactive)
64 | Cc1ccccc1OCC(=O)Nc1sc2c(c1C#N)CCC2 | 16.7% (inactive)
65 | COc1ccccc1CN(Cc1nc2ccccc2c(=O)[nH]1)C(=O)Nc1ccccc1 | 36.4% (inactive)
66 | CC(=O)Nc1sc2c(c1-c1nc3ccccc3s1)CCN(C(C)C)C2 | 92.9% (active)
67 | Cc1ccc2nc(N(CCCN(C)C)C(=O)c3sc4ccccc4c3Cl)sc2c1 | 53.6% (active)
68 | O=C(c1ccco1)N1CCN(Cc2cn[nH]c2-c2cccc3ccccc23)CC1 | 25.2% (inactive)
